In the supplement of paper PMC10338343:
± gives the standard deviation. Over roughly 8,200 sequences, “pre-steady-state target cleavage rate” has its median near 0.024; the highest 2% begin near 1.3. This excerpt belongs to a sample that is enriched for the highest values.

System: MIWI (PIWIL1) piRISC loaded with L1MC piRNA (30 nt)
Test: pre-steady-state target cleavage rate (min^-1); MIWI and MILI are mouse PIWI proteins and EfPiwi is from a freshwater sponge; tags in brackets are library labels; higher = faster piRNA-guided slicing of the target
Settings: guide: L1MC piRNA 5'p-UAACUAAAUACUAUGCAAGCUGUAGGUCCU
Procedure, shortened: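 Using HEPES–potassium acetate buffer at 33 °C, 1 nM active affinity-purified piRISC with a single synthetic guide was mixed with 0.1 nM transcribed, DNA-blocked target RNA library for 0–8 or 0–960 min, with or without 500 nM GTSF1 partner protein. Uncleaved targets were sequenced and normalised to depth and to weakly complementary targets, and three trials were pooled with k3 capped at 0.0001 min^-1. A burst-and-steady-state fit gave the pre-steady-state cleavage rate.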

[1] = auxiliary factor: 500 nM mouse GTSF1
[2] = auxiliary factor: none (no GTSF1)

| Sequence | pre-steady-state target cleavage rate [1] | pre-steady-state target cleavage rate [2] |
| --- | --- | --- |
| UCCACCUACUCGUUGCAUAGUAUUUAGUAA | 0.406 ± 0.031 | 0.00745 ± 0.0019 |
| UCGACCUACAGCUUGCAAAGUAUUUACAAA | 0.33 ± 0.035 | 0.00465 ± 0.002 |
| UCCUGCUACAGCUCGCAUAGUAUUUAGUUA | 1.14 ± 0.062 | 0.0391 ± 0.0067 |
| UCCUGGAACAGCUUGCAUAGUAAUUACAAA | 0.129 ± 0.038 | – |
| UCGUACCUACAGCUUGCAUAGUAUUUAGUUA | 0.909 ± 0.034 | 0.0778 ± 0.016 |
| UCCUGGUACAGCUAGCAUAGUAAUUAGUUA | 0.379 ± 0.053 | 0.00998 ± 0.0037 |
| UCCUCUUACAGCUUGCAUAGUAUUUAGUUA | 1.62 ± 0.055 | 0.061 ± 0.0099 |
| UCCACCUACAGCUUGCAUAGUUUUUUCAAA | 0.144 ± 0.028 | – |
| AGGACCUACAGCUACGAUAGUAUUUAGUAA | 0.153 ± 0.045 | – |
| AGGACCUACAGCUGUGCAUAGUAUUUAGUUA | 1.29 ± 0.063 | 0.0583 ± 0.012 |
| AGGCCUACAGCUUGCAUAGUAUUUAGUUA | 1.41 ± 0.075 | 0.107 ± 0.019 |
| UCCUGCAACAGCUUGCAUAGAAUUUAGUUA | 0.492 ± 0.048 | 0.0261 ± 0.0079 |
| UCCUGCUACAGCUUGCAUAGUGUUUAGUUA | 0.648 ± 0.045 | 0.0278 ± 0.0045 |
| AGGACCAACAGCUUGCAUAGUAUUUAGAUA | 0.509 ± 0.045 | 0.0557 ± 0.011 |
| UCGAGCUAGAGCUUGCAUAGUAUUUAGUUA | 0.962 ± 0.051 | 0.0483 ± 0.0092 |
| UCCUCCUACUGCUUGCAUAGUAUUUAGAUA | 0.185 ± 0.024 | 0.0115 ± 0.002 |
| AGGACCAACAGCAUGCAUAGUAUUUAGUUA | 1.39 ± 0.048 | 0.0703 ± 0.016 |
| UGCACCUACAGCUUGGAUAGUAUUUAGUUA | 1.18 ± 0.065 | 0.05 ± 0.008 |
| AGGAGGUACAGCUUGCAUAGUAUUUAGAAA | 0.324 ± 0.044 | 0.0123 ± 0.0037 |
| UCCUGCUACGCUUGCAUAGUAUUUAGUUA | 1.12 ± 0.08 | 0.0532 ± 0.011 |
| AGGACCUAGUCCUUGCAUAGUAUUUACAAA | 0.256 ± 0.046 | 0.00328 ± 0.0019 |

| Sequence | pre-steady-state target cleavage rate [1] | pre-steady-state target cleavage rate [2] |
| --- | --- | --- |
| UCCUGGAUGAGCUUGCAUAGUAUAUUAGUUA | 0.464 ± 0.04 | 0.00823 ± 0.004 |
| UCCUGGUACAGCUUACAUAGUAUUUAGUUA | 0.749 ± 0.056 | 0.0246 ± 0.0048 |
| UCGACCUACAGCUUGGUUAGUAUUUACAAA | 0.0826 ± 0.02 | – |
| UGGACCUACUGCUUGCAUAGUAUUUAGUUA | 1.46 ± 0.073 | 0.0611 ± 0.0097 |
| UCCUGGAUGUGCUUUGCAUAGUAUUUAGUUA | 0.251 ± 0.022 | 0.0142 ± 0.0043 |
| UCCUGGAUGUCCUUGCAGAGUAUUUAGUUA | – | 0.00314 ± 0.002 |
| UGGACCUACAGCCUGCAUAGUAUUUAGUUA | 1.34 ± 0.048 | 0.0741 ± 0.013 |
| ACGACCUACAGCUUGCAUAGUAUUUAGUUA | 1.56 ± 0.064 | 0.0997 ± 0.017 |
| UCCUGCAACAGCUUGCAUUGUAUUUAGUUA | 0.964 ± 0.068 | 0.0397 ± 0.01 |
| UCCUCUACAGCUUGCAUAGUAUUUAGUUA | 1.34 ± 0.047 | 0.0659 ± 0.011 |
| AGGACACUACAGCUUGCAUAGUAUUUAGUUA | 1.13 ± 0.083 | 0.0749 ± 0.011 |
| UCCACCUACAGCUUGCUUAGUAUUUAGAAA | 0.226 ± 0.037 | – |
| UGGACCUACGGCUUGCAUAGUAUUUAGUUA | 1.44 ± 0.1 | 0.0662 ± 0.013 |
| UCGAGCUACAGCUUGGAUAGUAUUUAGUUA | 1.11 ± 0.086 | 0.0477 ± 0.0076 |
| UCGACCUACAGCUUGCAUAGUAUUUAGCUUA | 0.375 ± 0.05 | 0.0283 ± 0.0087 |
| AGGACCUACAGCUUGCAUAGUAUAUAGUAA | 0.493 ± 0.058 | 0.0216 ± 0.0048 |
| UCGACGUACAGCUUGCAUAGUAUUUAGUAA | 1.01 ± 0.062 | 0.0599 ± 0.011 |
| UCGACCAUACAGCUUGCAUAGUAUUUAGUUA | 0.86 ± 0.039 | 0.0901 ± 0.015 |
| UCCACGUACAGCUUGGAUAGUAUUUAGUUA | 1.14 ± 0.065 | 0.0509 ± 0.0081 |
| UCCUGGAAGAGCUUGCAUAGUAUUUUGUUA | 0.704 ± 0.076 | 0.0231 ± 0.0062 |
| UCGACCUACAGCAUUGCAUAGUAUUUAGUUA | 1.19 ± 0.082 | 0.0581 ± 0.012 |

| Sequence | pre-steady-state target cleavage rate [1] | pre-steady-state target cleavage rate [2] |
| --- | --- | --- |
| AGGAGCUACAGCUUGCAUAGUAUUUAGUUA | 1.42 ± 0.055 | 0.0984 ± 0.016 |
| UGCUCCUACAGCUUGCAUAGUAUUUAGAAA | 0.429 ± 0.033 | 0.00714 ± 0.0022 |
| UCCUCGAUCAGCUUGCAUAGUAUUUAGUAA | 1.06 ± 0.048 | 0.04 ± 0.0086 |
| UCCUGGAACAGCUGCAUAGUAUUUAGUUA | 0.767 ± 0.044 | 0.00757 ± 0.0034 |
| UCCACCUACUGCUUGCAUAGUAUUUACUUA | 0.243 ± 0.025 | 0.0254 ± 0.0034 |
| UGGACCUACGCUUGCAUAGUAUUUAGUUA | 1.4 ± 0.081 | 0.046 ± 0.008 |
| UGGACGUACAGCUUGCAAAGUAUUUAGUUA | 1.3 ± 0.045 | 0.0558 ± 0.0096 |
| UGGACCUACAGGAAGCAUAGUAUUUAGUUA | 0.994 ± 0.094 | 0.00926 ± 0.0024 |
| UCCUGGAUCUAGCUUGCAUAGUAUUUAGUUA | 0.86 ± 0.04 | 0.0445 ± 0.011 |
| AGGACCUACAGGAUGCAUAGUAUUUAGUUA | 1.06 ± 0.092 | 0.023 ± 0.0047 |
| UCCUCCAACAGCUUGCAUAGUAUUUAGUAA | 0.675 ± 0.03 | 0.0256 ± 0.0063 |
| UCCUGGUACAGCUUGCAUAGUAUUAUGAAA | 0.119 ± 0.037 | – |
| UCCUGGAUGAGCUAGCAUAGUAUUUAGUUA | 0.617 ± 0.05 | 0.0107 ± 0.0036 |
| UCGACCAACAGCUAGCAUAGUAUUUAGUUA | 1.08 ± 0.046 | 0.0286 ± 0.0073 |
| UGGACCUACAGCUUGCAUAGUAUUUACUUA | 0.24 ± 0.021 | 0.0361 ± 0.0058 |
| UGCACCUACAGCUUGCAAAGUAUUUAGUUA | 1.23 ± 0.08 | 0.0409 ± 0.0074 |
| UCCACCUGCAGCUUGCAUAGUAUUUAGUUA | 1.15 ± 0.13 | 0.0541 ± 0.011 |
| UGGACCUACAGCUUGCUAUGUAUUUAGUUA | 0.115 ± 0.016 | 0.00588 ± 0.001 |
| UCGACCUACAGCCUUGCAUAGUAUUUAGUUA | 1.28 ± 0.046 | 0.0668 ± 0.014 |
